log2 fold change data for 35 targets are collected here from the supplement of paper PMC10849652.

About 7,900 targets were measured; listed, in parts, are those with a hit and a random draw of the rest. About 0.6% of all pairs of compound and target were hits. Values without a mark were called inactive.

UniProt Q04446, sequence (Q04446 whole entry, looked up): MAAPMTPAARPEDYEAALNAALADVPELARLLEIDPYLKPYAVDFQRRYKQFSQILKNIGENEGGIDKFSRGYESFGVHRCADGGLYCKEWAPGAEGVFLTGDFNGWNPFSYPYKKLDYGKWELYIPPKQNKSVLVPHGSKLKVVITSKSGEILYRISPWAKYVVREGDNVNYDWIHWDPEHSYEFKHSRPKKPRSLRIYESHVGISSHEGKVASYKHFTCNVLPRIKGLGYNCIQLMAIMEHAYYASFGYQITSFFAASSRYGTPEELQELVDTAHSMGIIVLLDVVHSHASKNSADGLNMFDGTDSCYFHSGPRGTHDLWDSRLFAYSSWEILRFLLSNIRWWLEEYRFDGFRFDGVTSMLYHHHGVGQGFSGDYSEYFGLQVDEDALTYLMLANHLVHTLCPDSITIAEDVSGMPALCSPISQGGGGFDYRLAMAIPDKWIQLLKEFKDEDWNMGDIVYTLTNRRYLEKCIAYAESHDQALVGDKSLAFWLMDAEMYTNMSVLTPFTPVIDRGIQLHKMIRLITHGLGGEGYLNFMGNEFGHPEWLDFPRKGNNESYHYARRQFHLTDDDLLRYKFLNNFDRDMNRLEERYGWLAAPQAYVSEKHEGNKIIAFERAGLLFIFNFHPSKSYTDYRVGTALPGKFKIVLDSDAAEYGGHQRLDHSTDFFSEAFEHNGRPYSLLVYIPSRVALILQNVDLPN
UniProt Q9P2H3, sequence (Q9P2H3 whole entry, looked up): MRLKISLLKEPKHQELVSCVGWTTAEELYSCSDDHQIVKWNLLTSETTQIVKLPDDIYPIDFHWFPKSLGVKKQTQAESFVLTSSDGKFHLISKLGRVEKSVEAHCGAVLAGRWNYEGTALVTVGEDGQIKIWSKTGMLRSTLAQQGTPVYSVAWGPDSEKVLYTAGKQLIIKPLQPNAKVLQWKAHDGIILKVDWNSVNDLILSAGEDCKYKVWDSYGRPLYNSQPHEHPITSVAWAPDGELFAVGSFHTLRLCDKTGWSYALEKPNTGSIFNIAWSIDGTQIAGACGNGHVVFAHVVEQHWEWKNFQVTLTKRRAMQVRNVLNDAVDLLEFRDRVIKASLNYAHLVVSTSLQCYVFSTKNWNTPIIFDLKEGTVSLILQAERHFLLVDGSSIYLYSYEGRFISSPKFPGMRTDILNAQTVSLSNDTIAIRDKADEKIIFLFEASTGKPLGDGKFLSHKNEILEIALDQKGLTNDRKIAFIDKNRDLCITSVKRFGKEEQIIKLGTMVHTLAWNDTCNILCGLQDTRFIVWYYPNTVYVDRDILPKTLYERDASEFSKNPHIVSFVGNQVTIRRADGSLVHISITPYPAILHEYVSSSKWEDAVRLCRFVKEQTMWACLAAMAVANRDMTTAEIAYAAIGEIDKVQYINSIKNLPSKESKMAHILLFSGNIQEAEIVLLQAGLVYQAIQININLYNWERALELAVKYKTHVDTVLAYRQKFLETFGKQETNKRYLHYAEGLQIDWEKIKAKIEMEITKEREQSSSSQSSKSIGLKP
UniProt Q8TEQ6, sequence (Q8TEQ6 whole entry, looked up): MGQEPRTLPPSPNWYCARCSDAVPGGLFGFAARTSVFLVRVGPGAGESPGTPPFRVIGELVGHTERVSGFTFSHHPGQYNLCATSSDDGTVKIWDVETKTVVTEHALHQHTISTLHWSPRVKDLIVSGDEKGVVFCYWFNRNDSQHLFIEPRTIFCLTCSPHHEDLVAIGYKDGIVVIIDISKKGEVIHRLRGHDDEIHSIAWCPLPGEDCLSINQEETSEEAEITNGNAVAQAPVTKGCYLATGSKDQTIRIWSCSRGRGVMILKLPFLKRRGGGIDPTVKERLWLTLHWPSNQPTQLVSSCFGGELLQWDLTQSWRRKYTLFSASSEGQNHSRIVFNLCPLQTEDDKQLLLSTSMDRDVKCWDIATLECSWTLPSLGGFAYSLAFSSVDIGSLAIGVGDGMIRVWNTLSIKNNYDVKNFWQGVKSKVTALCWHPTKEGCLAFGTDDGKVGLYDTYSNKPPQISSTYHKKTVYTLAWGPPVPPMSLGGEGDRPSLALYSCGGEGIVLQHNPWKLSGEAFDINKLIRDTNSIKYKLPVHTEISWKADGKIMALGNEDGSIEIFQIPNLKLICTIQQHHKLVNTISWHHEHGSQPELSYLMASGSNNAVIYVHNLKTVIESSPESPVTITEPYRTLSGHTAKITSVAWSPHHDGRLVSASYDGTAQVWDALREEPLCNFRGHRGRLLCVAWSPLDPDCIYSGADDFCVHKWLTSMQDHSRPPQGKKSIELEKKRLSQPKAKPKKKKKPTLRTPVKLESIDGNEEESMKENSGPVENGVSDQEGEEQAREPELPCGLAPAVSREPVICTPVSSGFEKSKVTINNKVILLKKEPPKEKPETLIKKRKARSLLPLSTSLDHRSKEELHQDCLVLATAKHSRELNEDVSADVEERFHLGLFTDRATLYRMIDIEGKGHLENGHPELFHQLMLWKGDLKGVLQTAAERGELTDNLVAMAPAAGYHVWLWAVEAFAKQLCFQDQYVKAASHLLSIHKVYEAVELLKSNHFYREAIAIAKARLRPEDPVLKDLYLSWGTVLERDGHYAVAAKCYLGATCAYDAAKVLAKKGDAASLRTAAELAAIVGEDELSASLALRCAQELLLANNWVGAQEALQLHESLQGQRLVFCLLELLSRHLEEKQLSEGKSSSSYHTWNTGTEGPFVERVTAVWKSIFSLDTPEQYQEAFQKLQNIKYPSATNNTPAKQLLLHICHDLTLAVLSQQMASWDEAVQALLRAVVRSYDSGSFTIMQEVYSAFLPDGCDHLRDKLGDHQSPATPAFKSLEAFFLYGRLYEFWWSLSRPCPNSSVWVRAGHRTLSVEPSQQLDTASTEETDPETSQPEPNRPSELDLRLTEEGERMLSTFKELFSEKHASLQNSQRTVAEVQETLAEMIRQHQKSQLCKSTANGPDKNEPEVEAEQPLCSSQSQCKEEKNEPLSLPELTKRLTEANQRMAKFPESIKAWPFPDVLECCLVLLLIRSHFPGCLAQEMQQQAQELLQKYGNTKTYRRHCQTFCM
UniProt Q02790, sequence (Q02790 whole entry, looked up): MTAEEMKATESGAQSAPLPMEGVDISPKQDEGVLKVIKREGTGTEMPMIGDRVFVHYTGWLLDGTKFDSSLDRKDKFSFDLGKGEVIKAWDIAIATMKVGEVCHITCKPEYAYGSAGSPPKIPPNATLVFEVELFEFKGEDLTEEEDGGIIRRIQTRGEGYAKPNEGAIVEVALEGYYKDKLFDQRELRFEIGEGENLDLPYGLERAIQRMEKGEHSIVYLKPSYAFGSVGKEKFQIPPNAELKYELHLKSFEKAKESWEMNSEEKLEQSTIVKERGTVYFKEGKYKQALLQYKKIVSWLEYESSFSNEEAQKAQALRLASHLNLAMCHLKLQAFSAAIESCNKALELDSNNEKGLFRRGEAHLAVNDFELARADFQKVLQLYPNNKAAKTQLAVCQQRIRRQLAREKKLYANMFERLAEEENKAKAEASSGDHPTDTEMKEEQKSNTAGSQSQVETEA
UniProt P54652, sequence (P54652 whole entry, looked up): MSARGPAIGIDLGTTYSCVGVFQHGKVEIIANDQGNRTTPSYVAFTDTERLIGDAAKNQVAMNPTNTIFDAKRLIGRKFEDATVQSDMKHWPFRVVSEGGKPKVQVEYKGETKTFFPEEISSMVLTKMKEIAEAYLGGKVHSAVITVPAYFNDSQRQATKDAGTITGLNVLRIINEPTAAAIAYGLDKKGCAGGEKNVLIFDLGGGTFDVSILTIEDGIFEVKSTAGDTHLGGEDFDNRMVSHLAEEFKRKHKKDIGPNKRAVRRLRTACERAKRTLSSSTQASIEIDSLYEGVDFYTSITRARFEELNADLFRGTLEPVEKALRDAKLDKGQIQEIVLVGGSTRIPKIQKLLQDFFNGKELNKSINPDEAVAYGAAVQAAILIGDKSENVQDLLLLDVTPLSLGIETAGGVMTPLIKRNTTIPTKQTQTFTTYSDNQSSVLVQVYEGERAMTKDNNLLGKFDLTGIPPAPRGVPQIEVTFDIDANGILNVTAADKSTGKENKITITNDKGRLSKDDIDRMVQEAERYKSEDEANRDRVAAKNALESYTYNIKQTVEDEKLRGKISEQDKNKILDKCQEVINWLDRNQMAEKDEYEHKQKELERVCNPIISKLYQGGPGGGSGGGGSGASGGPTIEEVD
UniProt Q8NCW6, sequence (Q8NCW6 whole entry, looked up): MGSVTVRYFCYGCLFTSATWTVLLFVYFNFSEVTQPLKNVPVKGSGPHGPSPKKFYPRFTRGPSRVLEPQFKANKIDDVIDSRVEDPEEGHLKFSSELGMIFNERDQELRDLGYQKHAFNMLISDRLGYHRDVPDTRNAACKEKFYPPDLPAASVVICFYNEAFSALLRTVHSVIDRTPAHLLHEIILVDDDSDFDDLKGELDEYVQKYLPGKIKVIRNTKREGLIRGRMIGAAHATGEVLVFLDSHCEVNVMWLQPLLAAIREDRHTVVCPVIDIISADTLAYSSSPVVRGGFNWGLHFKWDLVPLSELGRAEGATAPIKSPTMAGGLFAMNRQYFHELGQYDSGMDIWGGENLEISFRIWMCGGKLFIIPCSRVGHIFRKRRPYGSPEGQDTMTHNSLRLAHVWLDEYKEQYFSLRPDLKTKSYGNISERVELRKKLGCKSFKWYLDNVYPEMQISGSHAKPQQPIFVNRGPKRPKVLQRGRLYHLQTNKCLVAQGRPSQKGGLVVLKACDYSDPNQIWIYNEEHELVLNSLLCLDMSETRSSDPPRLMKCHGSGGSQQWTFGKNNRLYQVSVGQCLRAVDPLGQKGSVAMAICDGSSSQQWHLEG
UniProt P23434, sequence (P23434 whole entry, looked up): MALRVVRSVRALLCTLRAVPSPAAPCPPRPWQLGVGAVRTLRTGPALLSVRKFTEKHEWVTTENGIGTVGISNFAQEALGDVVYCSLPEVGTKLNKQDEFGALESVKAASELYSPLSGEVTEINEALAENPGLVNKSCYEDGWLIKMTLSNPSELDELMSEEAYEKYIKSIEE
UniProt P52657, sequence (P52657 whole entry, looked up): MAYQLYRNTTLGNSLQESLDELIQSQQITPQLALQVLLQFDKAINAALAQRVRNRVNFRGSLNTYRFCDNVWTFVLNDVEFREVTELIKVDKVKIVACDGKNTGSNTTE

Compound in one assay: CC(=O)c1cnc2ccc(-c3cc(Cl)c(O)c(Cl)c3)nc2c1N[C@H]1CC[C@H](CN(C)C)CC1
The experiment in a line: log2 fold change, soluble protein after heating vs DMSO (PISA); higher = thermal stabilisation; K562 cells, 10 uM, 30 min; active = over 0.2 and 3.5 SD of the protein, either way, in both replicates (recomputed). In outline:
(§1)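 K562 cells at 2×10^6 cells/mL were given 10 μM compound for 30 min. Aliquots then went through 3 min of heating across 48°C-58°C, were pooled, and were extracted in PBS with 0.5% NP-40 at 4°C, and the supernatant after 21,000xg for 90 min was quantified by TMTpro 16plex LC-MS/MS with channel sums equalised. Thermal stability relative to control samples, from duplicates, is given as log2 fold change.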
On to GLCCI1 (UniProt Q86VQ1), for which the log2 fold change was -0.131.
Still for that read-out and setting: for GSK3A (UniProt P49840) the value was 0.303 (active).
For HIST2H3A (UniProt Q71DI3), the log2 fold change was -0.012.
GEMIN6 (UniProt Q8WXD5): the log2 fold change is 0.016.
The same measure, in the same setting: for IFT80 isoform 3 (UniProt Q9P2H3) the value was -0.073.
For FKBP4 (UniProt Q02790), the log2 fold change is -0.006.
Still for that read-out and setting: for HIC2 (UniProt Q96JB3) the value was 0.024; for FAM91A1 (UniProt Q658Y4), -0.025; for HIKESHI (UniProt Q53FT3), 0.023.
Same read-out and setting: for HSPA8 (UniProt E9PK54) the value was 0.015; for GTF2A2 (UniProt P52657), -0.002; for GBE1 (UniProt Q04446), -0.102.
Same read-out and setting: with HMGB3 (UniProt O15347) the figure was 0.083.
Consider FANCD2 isoform 1 (UniProt Q9BXW9), for which the log2 fold change was -0.155.
In the case of HBZ (UniProt P02008), the log2 fold change was -0.005.
On to GLIPR2 (UniProt Q9H4G4), for which the log2 fold change was -0.01.
The same measure, in the same setting: for GMEB1 (UniProt Q9Y692) the value was -0.021; for HTATIP2 isoform 3 (UniProt Q9BUP3), -0.034; for GOLPH3 (UniProt Q9H4A6), -0.023.
Still for that read-out and setting: with HIP1R (UniProt O75146) the figure was -0.022; with GCSH (UniProt P23434), 0.011.
Same read-out and setting: for GALNT11 (UniProt Q8NCW6) the value was -0.022.
FDPS (UniProt P14324): the log2 fold change was -0.096.
Same read-out and setting: for FEN1 (UniProt P39748) the value was -0.116; for GEMIN5 (UniProt Q8TEQ6), -0.155; for HMG20A (UniProt Q9NP66), -0.015.
Take GALNT2 (UniProt Q10471): the log2 fold change is -0.006.
Still for that read-out and setting: with IGF2BP2 (UniProt Q9Y6M1) the figure was -0.011; with GOLGA8R (UniProt I6L899), -0.106.
Same read-out and setting: for GEMIN2 (UniProt O14893) the value was -0.061.
Still for that read-out and setting: for IFT74 (UniProt Q96LB3) the value was 0.02; for HSPA2 (UniProt P54652), -0.28.
Consider HNRNPK isoform 2 (UniProt P61978), for which the log2 fold change is -0.161.
The same measure, in the same setting: with HNRNPH1 (UniProt P31943) the figure was -0.176; with FIBP (UniProt O43427), -0.146.

Compound in another assay: CC(C)(C)Cn1c(N)nc2ccc(-c3[nH]c(C(C)(C)C)nc3-c3ccc(F)cc3)nc21 [ralimetinib]
The assay is described as above. The gist of the method: as §1
As for GLCCI1 (UniProt Q86VQ1), the log2 fold change was 0.001.
Still for that read-out and setting: with GSK3A (UniProt P49840) the figure was -0.061; with HIST2H3A (UniProt Q71DI3), 0.292; with GEMIN6 (UniProt Q8WXD5), 0.188.
On the same count and under the same terms, for IFT80 isoform 3 (UniProt Q9P2H3) the value was -0.02; for FKBP4 (UniProt Q02790), -0.016.
On the same count and under the same terms, with HIC2 (UniProt Q96JB3) the figure was 0.218; with FAM91A1 (UniProt Q658Y4), 0.076; with HIKESHI (UniProt Q53FT3), -0.305 (active).
Regarding HSPA8 (UniProt E9PK54), the log2 fold change was -0.161.
On the same count and under the same terms, with GTF2A2 (UniProt P52657) the figure was -0.078.
On the same count and under the same terms, for GBE1 (UniProt Q04446) the value was 0.051; for HMGB3 (UniProt O15347), 0.163.
For FANCD2 isoform 1 (UniProt Q9BXW9), the log2 fold change is -0.082.
The same measure, in the same setting: for HBZ (UniProt P02008) the value was -0.052.
The same measure, in the same setting: with GLIPR2 (UniProt Q9H4G4) the figure was 0.04; with GMEB1 (UniProt Q9Y692), 0.01.
For the target HTATIP2 isoform 3 (UniProt Q9BUP3), the log2 fold change was 0.077.
Same read-out and setting: with GOLPH3 (UniProt Q9H4A6) the figure was -0.005; with HIP1R (UniProt O75146), 0.01.
As to GCSH (UniProt P23434), the log2 fold change was -0.026.
Still for that read-out and setting: with GALNT11 (UniProt Q8NCW6) the figure was 0.065; with FDPS (UniProt P14324), 0.048; with FEN1 (UniProt P39748), -0.008.
Still for that read-out and setting: with GEMIN5 (UniProt Q8TEQ6) the figure was 0.034; with HMG20A (UniProt Q9NP66), 0.275.
Still for that read-out and setting: with GALNT2 (UniProt Q10471) the figure was 0.014; with IGF2BP2 (UniProt Q9Y6M1), 0.209.
With GOLGA8R (UniProt I6L899), the log2 fold change is 0.247.
Consider GEMIN2 (UniProt O14893), for which the log2 fold change is 0.049.
On the same count and under the same terms, with IFT74 (UniProt Q96LB3) the figure was 0.27; with HSPA2 (UniProt P54652), 0.01.
The same measure, in the same setting: with HNRNPK isoform 2 (UniProt P61978) the figure was -0.054; with HNRNPH1 (UniProt P31943), -0.018.
On the same count and under the same terms, with FIBP (UniProt O43427) the figure was 0.041.
